Drawing on ChEMBL document CHEMBL2218924, “A broad activity screen in support of a chemogenomic map for kinase signalling research and drug discovery” (Biochem J, 2013), this text covers residual activity for 7 compounds.

Test [1] has as its target Calcium/calmodulin-dependent protein kinase type 1 (Homo sapiens) (UniProt Q14012). The following applies: at 1 µM.
Test [2] shares this target. To be noted: at 10 µM.
Test [3] deals with Calcium/calmodulin-dependent protein kinase type II subunit beta (Homo sapiens) (UniProt Q13554). To be noted: at 1 µM.
Test [4] shares this target. To be noted: at 10 µM.
The target in test [5] is Calcium/calmodulin-dependent protein kinase type II subunit gamma (Homo sapiens) (UniProt Q13555). To be noted: at 1 µM.
Test [6] has the same target. To be noted: at 10 µM.
The target of test [7] is Calcium/calmodulin-dependent protein kinase type II subunit delta (Homo sapiens) (UniProt Q13557). To be noted: at 1 µM.
For test [8] the target is unchanged. To be noted: at 10 µM.
Test [9] concerns the target T1, Calcium/calmodulin-dependent protein kinase type IV (Homo sapiens) (UniProt Q16566).
T1 sequence (whole entry): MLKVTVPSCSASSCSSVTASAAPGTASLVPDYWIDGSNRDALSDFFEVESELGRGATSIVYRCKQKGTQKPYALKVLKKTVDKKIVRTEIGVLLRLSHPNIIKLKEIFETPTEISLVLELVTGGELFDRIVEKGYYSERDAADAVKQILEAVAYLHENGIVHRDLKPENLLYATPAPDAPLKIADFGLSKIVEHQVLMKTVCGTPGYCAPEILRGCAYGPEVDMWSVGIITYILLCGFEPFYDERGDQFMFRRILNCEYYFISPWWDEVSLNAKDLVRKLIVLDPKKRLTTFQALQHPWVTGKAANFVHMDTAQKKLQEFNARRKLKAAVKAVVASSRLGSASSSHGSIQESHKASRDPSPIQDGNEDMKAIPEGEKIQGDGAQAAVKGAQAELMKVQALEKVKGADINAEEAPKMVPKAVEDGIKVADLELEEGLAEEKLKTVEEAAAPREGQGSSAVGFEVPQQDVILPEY
The following applies: at 1 µM.

The target of test [10] is T1, Calcium/calmodulin-dependent protein kinase type IV (Homo sapiens). The following applies: at 10 µM.
For test [11], the target named is Death-associated protein kinase 1 (Homo sapiens) (UniProt P53355). The following applies: at 10 µM.
The target in test [12] is Death-associated protein kinase 2 (Homo sapiens) (UniProt Q9UIK4). The following applies: at 1 µM.
Test [13] shares this target. To be noted: at 10 µM.
For test [14], the target named is T2, Serine/threonine-protein kinase DCLK2 (Homo sapiens) (UniProt Q8N568).
T2 sequence (whole entry): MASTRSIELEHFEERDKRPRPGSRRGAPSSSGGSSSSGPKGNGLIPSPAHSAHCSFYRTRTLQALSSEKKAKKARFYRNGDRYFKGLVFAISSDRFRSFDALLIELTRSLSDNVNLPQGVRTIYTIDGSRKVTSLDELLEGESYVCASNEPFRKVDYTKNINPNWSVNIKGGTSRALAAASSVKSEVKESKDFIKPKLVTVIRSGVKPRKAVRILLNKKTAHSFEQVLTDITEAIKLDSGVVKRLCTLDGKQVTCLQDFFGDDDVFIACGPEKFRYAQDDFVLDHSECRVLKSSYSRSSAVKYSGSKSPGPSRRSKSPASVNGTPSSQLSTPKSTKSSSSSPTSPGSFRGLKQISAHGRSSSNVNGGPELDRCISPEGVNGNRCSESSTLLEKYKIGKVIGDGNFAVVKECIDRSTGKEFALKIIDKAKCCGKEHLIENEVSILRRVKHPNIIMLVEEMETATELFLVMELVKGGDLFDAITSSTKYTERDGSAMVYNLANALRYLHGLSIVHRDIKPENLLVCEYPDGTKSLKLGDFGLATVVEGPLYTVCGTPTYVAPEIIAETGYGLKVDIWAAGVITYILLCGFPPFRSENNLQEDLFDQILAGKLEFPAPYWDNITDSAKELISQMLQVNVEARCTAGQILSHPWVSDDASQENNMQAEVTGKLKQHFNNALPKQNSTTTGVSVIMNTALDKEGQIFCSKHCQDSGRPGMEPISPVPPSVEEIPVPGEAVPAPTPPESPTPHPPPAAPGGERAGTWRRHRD
The following applies: at 10 µM.

For test [15], the target named is T3, Discoidin domain-containing receptor 2 (Homo sapiens) (UniProt Q16832).
T3 sequence (whole entry): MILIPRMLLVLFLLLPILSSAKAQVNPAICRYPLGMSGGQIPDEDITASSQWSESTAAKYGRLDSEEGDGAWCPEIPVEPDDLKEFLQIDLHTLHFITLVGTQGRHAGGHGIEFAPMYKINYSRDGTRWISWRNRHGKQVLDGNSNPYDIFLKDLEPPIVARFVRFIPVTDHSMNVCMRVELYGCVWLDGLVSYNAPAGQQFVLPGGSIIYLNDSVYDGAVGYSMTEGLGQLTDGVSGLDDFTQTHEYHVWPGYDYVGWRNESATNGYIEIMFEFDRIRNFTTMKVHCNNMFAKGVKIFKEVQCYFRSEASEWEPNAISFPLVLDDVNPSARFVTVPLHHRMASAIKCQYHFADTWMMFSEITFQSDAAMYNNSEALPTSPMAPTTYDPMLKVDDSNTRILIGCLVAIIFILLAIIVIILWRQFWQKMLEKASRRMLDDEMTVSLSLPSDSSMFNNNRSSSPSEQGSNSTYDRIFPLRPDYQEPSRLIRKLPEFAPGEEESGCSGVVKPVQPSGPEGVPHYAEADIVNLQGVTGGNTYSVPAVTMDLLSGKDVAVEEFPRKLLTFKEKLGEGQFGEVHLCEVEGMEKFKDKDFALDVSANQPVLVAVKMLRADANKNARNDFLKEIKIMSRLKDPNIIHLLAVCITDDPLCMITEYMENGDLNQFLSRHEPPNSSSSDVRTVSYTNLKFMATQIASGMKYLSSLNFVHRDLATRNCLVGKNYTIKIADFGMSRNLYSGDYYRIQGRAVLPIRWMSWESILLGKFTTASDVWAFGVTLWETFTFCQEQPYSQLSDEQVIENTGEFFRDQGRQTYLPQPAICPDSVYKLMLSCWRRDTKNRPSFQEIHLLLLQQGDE
The following applies: at 1 µM.

For test [16], the target named is T3, Discoidin domain-containing receptor 2 (Homo sapiens). The following applies: at 10 µM.
For test [17], the target named is T4, Myotonin-protein kinase (Homo sapiens) (UniProt Q09013).
T4 sequence (whole entry): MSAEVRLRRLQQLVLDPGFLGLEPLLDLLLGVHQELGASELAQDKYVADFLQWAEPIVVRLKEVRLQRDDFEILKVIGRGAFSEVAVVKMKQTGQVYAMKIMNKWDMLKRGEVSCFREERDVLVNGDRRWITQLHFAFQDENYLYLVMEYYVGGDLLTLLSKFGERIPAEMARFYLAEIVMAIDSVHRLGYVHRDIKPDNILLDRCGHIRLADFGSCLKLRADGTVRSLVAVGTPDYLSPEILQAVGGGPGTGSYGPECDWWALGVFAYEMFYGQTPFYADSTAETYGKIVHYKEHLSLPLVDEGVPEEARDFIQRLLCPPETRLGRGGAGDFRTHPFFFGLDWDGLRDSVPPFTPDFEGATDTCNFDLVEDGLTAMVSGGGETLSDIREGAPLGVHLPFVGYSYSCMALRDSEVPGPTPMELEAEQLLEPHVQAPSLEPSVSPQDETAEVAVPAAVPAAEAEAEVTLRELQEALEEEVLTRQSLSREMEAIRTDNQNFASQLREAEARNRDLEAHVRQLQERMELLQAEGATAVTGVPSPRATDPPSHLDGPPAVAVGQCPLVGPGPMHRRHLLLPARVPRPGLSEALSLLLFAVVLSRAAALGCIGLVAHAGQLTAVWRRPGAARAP
The following applies: at 1 µM.

Test [18] concerns the target T4, Myotonin-protein kinase (Homo sapiens). The following applies: at 10 µM.
The target of test [19] is T5, Serine/threonine-protein kinase 17A (Homo sapiens) (UniProt Q9UEE5).
T5 sequence (whole entry): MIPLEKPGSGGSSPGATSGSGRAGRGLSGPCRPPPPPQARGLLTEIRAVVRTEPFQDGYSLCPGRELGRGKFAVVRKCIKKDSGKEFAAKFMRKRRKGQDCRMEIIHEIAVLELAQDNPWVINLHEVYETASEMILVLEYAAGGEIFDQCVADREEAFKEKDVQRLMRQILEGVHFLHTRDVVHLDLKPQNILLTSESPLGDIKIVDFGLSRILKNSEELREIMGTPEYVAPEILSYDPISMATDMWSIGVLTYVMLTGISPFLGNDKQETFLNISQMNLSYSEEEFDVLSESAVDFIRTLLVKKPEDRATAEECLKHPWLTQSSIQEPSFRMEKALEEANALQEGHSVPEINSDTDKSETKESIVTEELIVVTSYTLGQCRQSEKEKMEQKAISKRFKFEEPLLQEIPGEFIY
The following applies: at 1 µM.

The target of test [20] is T2, Serine/threonine-protein kinase DCLK2 (Homo sapiens). To be noted: at 1 µM.

Sequence of Death-associated protein kinase 1 (Homo sapiens) (P53355 whole entry, looked up): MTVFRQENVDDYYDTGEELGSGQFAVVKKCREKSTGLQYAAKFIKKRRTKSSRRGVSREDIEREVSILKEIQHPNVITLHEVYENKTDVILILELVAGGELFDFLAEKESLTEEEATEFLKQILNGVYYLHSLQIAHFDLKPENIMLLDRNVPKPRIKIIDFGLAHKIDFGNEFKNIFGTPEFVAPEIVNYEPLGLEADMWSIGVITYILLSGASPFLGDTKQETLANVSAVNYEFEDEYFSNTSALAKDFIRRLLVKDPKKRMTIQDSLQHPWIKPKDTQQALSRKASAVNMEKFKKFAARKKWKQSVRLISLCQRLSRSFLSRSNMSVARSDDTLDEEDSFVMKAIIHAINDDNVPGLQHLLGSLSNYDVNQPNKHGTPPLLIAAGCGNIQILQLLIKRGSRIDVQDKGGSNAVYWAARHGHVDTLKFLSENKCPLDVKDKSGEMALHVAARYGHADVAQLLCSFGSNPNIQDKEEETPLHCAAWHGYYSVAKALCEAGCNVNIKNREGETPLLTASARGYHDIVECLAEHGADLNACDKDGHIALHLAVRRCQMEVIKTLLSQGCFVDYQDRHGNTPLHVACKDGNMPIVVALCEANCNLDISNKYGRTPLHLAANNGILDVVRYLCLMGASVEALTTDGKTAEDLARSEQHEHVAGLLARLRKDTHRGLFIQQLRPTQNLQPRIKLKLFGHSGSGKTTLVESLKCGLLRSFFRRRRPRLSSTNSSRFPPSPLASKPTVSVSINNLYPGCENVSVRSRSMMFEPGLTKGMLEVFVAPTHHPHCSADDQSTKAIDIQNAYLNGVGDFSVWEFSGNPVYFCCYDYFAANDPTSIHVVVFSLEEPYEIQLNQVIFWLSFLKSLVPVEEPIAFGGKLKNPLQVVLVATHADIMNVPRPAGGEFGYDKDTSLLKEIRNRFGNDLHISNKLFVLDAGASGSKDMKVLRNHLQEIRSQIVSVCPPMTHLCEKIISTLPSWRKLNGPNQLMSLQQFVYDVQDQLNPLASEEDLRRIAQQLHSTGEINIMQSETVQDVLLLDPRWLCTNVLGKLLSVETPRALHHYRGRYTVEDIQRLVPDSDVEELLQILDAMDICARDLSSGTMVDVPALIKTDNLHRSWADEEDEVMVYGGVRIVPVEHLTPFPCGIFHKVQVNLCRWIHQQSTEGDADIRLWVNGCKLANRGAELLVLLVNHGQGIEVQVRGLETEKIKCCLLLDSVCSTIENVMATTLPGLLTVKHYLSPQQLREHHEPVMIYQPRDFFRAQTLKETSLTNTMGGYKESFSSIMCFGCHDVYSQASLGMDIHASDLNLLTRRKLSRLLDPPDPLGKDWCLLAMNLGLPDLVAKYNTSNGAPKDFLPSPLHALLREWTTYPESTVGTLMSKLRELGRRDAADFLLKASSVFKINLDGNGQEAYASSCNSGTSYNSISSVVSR
Sequence of Calcium/calmodulin-dependent protein kinase type 1 (Homo sapiens) (Q14012 whole entry, looked up): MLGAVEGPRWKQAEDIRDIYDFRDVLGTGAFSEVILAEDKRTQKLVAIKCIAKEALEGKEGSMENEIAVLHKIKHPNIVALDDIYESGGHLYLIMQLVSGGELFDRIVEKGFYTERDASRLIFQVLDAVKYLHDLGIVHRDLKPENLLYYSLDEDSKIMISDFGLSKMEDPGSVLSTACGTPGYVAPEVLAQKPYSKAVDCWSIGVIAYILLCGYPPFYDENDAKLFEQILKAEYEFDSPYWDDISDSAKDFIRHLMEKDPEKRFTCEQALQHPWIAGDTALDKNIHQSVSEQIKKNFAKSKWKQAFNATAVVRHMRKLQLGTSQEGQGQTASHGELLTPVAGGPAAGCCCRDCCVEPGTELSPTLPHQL
Sequence of Calcium/calmodulin-dependent protein kinase type II subunit delta (Homo sapiens) (Q13557 whole entry): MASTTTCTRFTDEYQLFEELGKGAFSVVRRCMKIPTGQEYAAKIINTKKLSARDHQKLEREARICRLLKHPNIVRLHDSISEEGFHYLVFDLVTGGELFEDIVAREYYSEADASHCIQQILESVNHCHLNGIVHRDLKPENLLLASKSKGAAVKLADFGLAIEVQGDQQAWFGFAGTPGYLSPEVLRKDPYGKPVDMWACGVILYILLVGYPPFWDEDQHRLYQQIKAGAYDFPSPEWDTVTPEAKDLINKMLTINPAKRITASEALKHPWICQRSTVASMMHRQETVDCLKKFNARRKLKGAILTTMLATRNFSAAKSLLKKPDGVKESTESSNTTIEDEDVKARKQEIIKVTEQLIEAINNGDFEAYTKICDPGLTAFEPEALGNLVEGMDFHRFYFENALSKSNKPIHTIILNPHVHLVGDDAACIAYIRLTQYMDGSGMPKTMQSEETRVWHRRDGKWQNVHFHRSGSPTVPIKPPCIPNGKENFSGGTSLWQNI
Sequence of Death-associated protein kinase 2 (Homo sapiens) (Q9UIK4 whole entry, looked up): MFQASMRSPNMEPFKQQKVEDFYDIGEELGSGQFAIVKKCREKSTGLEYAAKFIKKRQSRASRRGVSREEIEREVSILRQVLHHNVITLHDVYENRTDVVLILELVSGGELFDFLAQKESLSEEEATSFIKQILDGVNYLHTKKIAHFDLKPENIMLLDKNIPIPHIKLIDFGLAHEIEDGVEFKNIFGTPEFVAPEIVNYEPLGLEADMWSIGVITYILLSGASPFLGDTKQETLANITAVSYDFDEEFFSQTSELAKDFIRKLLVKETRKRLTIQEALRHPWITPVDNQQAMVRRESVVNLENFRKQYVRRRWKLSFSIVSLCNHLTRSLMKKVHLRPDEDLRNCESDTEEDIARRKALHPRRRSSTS
Sequence of Calcium/calmodulin-dependent protein kinase type II subunit gamma (Homo sapiens) (Q13555 whole entry): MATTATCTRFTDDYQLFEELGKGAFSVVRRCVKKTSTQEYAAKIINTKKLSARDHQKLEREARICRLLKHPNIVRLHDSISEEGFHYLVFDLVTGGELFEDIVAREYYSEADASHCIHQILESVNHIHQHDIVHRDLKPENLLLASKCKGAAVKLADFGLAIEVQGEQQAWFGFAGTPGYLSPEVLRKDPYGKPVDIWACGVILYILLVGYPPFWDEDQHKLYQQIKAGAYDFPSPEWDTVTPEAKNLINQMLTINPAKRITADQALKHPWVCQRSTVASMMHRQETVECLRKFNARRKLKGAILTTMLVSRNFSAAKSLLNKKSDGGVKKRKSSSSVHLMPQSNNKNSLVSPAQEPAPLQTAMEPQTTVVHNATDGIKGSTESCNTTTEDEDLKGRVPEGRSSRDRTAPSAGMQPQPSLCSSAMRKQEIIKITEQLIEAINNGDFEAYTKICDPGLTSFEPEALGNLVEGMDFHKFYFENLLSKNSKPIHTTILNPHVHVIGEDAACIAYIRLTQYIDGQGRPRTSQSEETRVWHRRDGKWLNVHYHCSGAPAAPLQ
Sequence of Calcium/calmodulin-dependent protein kinase type II subunit beta (Homo sapiens) (Q13554 whole entry): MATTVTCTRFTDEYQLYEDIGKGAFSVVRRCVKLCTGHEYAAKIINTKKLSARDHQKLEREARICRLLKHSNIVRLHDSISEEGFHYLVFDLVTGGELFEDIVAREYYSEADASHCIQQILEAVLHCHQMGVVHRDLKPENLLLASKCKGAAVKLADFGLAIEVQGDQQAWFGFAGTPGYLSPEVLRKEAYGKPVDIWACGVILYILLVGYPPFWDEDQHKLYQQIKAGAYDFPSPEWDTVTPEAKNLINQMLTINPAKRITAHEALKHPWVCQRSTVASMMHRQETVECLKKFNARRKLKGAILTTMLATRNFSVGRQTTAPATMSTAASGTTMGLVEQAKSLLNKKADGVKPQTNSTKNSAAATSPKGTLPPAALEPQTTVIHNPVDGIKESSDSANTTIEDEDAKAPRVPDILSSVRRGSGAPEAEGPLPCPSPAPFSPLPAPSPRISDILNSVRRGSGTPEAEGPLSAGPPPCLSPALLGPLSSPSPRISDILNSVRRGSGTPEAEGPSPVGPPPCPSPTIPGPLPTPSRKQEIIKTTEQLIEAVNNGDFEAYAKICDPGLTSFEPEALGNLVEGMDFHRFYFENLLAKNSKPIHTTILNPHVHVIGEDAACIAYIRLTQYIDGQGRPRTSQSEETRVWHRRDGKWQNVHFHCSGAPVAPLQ

Consider `CN(C)CCCn1cc(C2=C(c3c[nH]c4ccccc34)C(=O)NC2=O)c2ccccc21`, for which the residual activity in test [1] was 89%; in test [2], 49%; in test [3], 63%; in test [4], 18%; in test [5], 28%; in test [6] it was 6%. Further, the residual activity in [7] was 16%; in test [8], 5%; in [9], 88%; in test [10], 45%; in test [11] it was 75%; in test [12], 72%. Moreover, the residual activity in test [13] turned out to be 33%; in [14] it was 88%; in test [15], 113%; in test [16], 82%; in [17], 31%; in test [18] it was 25%. Besides, the residual activity in test [19] was determined as 108%.
On to `Oc1c2ccccc2c2c3c(cccc13)N=N2`, for which the residual activity came to 77% in [1]; 32% in test [2]; 37% in test [5]; 8% in [6]; 43% in test [7]; 8% in test [8]. Also, the residual activity was determined as 73% in test [9]; 24% in test [10]; 68% in test [11]; 87% in test [12]; 43% in [13]; 116% in test [20]. Further, the residual activity in test [14] was determined as 51%; in [15], 93%; in test [16], 92%; in test [18], 68%; in test [19], 6%.
In the case of `Cc1cc(Nc2nc(-c3ccccc3)nc3ccccc23)n[nH]1`, the residual activity in [1] was 61%; in test [2], 13%; in test [4] it was 42%; in [5], 60%; in test [6], 16%; in [7] it was 63%. Moreover, the residual activity was found to be 20% in test [8]; 47% in [9]; 15% in [10]; 17% in test [11]; 56% in [12]; 11% in test [13]. The residual activity came to 99% in test [20]; 69% in test [14]; 71% in test [15]; 41% in [16]; 111% in test [17]; 79% in test [18]. Further, the residual activity in test [19] was found to be 42%.
As to `O=C1Nc2ccccc2/C1=C1/Nc2ccccc2/C1=N\OCCC(O)CO` (stereo not drawn), the residual activity in [1] was 64%; in [2], 15%; in [3] it was 27%; in test [4] it was 4%; in test [5], 6%; in test [6], 0%. In addition, the residual activity was found to be 6% in [7]; 1% in test [8]; 15% in test [9]; 9% in test [10]; 43% in [11]; 49% in test [12]. In addition, the residual activity stood at 12% in test [13]; 99% in test [20]; 35% in [14]; 76% in [15]; 46% in test [16]; 115% in test [17]. In addition, the values for the residual activity in test [18] and in test [19] were 69% and 5%, respectively.
`N#C/C(=C(\N)Sc1ccc(N)cc1)c1ccccc1C(F)(F)F`: the residual activity worked out at 83% in test [1]; 95% in [2]; 79% in test [3]; 86% in test [4]; 90% in [5]; 86% in test [6]. In addition, the residual activity in test [7] was 62%; in test [8], 47%; in [9] it was 107%; in test [10], 83%; in test [11], 78%; in test [12], 98%. For the same compound, the residual activity stood at 103% in test [13]; 102% in [20]; 99% in test [14]; 91% in [15]; 108% in test [16]; 95% in [17]. Besides, the results for the residual activity in [18] and in [19] were 85% and 96%, respectively.
With `N#CC(C#N)=C(N)/C(C#N)=C/c1ccc(O)cc1`, the residual activity worked out at 96% in [3]; 90% in test [4]; 116% in test [5]; 95% in test [6]; 92% in test [11]; 99% in test [12]. Moreover, the residual activity in [13] amounted to 97%; in test [20] it was 94%; in test [14], 47%; in test [15], 116%; in test [16] it was 97%; in test [18], 148%. In addition, in test [19], the residual activity turned out to be 91%.
On to `Ic1cccc(CSc2nnc(-c3ccncc3)o2)c1`, for which the residual activity worked out at 97% in test [1]; 79% in test [2]; 75% in test [3]; 55% in test [4]; 85% in test [5]; 74% in [6]. For the same compound, the residual activity in test [7] amounted to 73%; in test [8] it was 65%; in test [9], 106%; in test [10], 100%; in test [11], 76%; in test [12], 96%. Moreover, the residual activity was 100% in test [13]; 100% in [20]; 97% in test [14]; 86% in test [15]; 82% in test [16]; 82% in test [17]. Also, the residual activity worked out at 81% in test [18] and 100% in test [19].

What is called residual activity is the signal under treatment as a percentage of the control signal.
